From PubChem BioAssay AID720535 (National Center for Advancing Translational Sciences (NCATS), 2013)
Among all 1,600 compounds or so, about 420 (26%) were called active. Not shown: some 40% with an inconclusive outcome. The full list was thinned out, with actives kept by preference. Values without a mark were called inactive. Calls come from the whole dose curve; as a rule, active = well fitted inhibition curve with a large enough effect; inconclusive = small, poorly fitted or top-dose-only effect; inactive = flat fitted curve, though single readings scatter.
Potency is the fitted concentration of half-maximal effect.

Experiment: qHTS for Inhibitors of TGF-b: Cytotox Counterscreen for Cherry Picks; note: nearly all actives have a fitted effect of over 70% in size
Conditions: HepG2 CAGA-GFP viability, ATP luminescence, 18 h, cells stimulated with TGF-beta, 500 pg/mL; series mostly up to 46.1 µM; activity, negative = cytotoxicity: at the top concentration
Text: TGF-b is a main component in the TGF-b signaling pathway which plays diverse roles in cellular and development pathways. TGF-b is mediated by transcription factors called "Smads". Although the Smad-dependent pathway is the primary canonical TGF-b signaling mode, TGF-b1 can also activate alternative signaling pathways, including those involving MAPK (ERK, JNK and p38). This interaction may mediate or enhance Smad-dependent responses, or can exert Smad-independent effects. The complexity of this signaling cascade allows the TGF-b superfamily to perform unique, overlapping or redundant functions. We believe that targeting the TGF-beta pathway at the Smad-transcription factor level may eliminate the consequences of disrupting the entire pathway and offer specificity without affecting other signaling pathways. Smad3 is the primary transducer of TGF-b's signals and Smad3 regulates many functions attributed to TGF-b signaling. We hypothesize that Smad3 inhibitors will selectively eliminate Smad3-specific TGF-beta signals without undesired off-target effects. We aim to identify Smad3-small molecule antagonists using a quantitative high throughput screening (qHTS) approach. A high-throughput assay was developed to screen the NIH Molecular Libraries Small Molecule Repository (MLSMR). This is a cell based assay, where TGF-b is tagged with GFP. This is a counterscreen that evaluates the cytotoxicity of the compounds that were identified as hits in the primary cell-based screen (AID 588855). MH087449NIH Chemical Genomics Center [NCGC] NIH Molecular Libraries Probe Centers Network [MLPCN] MLPCN Grant: MH087449 Assay Submitter (PI): Sushil Rane, National Institute of Diabetes and Kidney Diseases
Suspensions of trypsinized HEPG2 CAGA-GFP cells were dispensed into white, tissue culture-treated, solid 1536-well plates at 5uL/well (1000 cells/well final concentration) in DMEM medium supplemented with 1% FBS. Plates were incubated at 37 degrees C for 2 hours, after which 23 nL of compounds or DMSO were delivered to each well using a pin tool. One uL of recombinant TGF-beta in DMEM (1% FBS) was then dispensed (500 pg/mL final concentration), and plates were incubated at 37 degrees C for 18 hours. Two uL of CellTiter Glo (Promega), a luminescence-based viability reagent, was dispensed, followed by a 10 minute room temperature incubation. The plates were then measured on a PerkinElmer ViewLux plate reader for luminescence (clear filter) using a 5 second exposure. The %Activity was determined from the corrected luminescence values. Wells containing media only (no cells) were used to normalize %Activity of identified toxic compounds; media-only wells corresponded to 100%Activity (complete cell-killing), while DMSO-dosed cell controls were used to normalize 0%Activity (no toxicity). Concentration-response curves were fitted to the signals arising from the resulting luminescence. The concentration-effect curves were then classified based on curve quality (r2), response magnitude and degree of measured activity, and compounds were subsequently categorized based on their curve class.
In the case of O=c1[nH]c(CCl)nc2cc(-c3ccc(Cl)cc3)sc12, the Potency is reported as 23.1 µM (active). For CN(c1ccccc1)S(=O)(=O)c1ccc(C(=O)N2CCN(c3ccccc3Cl)CC2)cc1, the “activity, negative = cytotoxicity” value was -8.45%. For Cc1ccc(S(=O)(=O)Nc2nc3ccccc3nc2N2CCc3ccccc3C2)cc1, the “activity, negative = cytotoxicity” value was -22.6%. With OCCCNc1nccc(-c2cc(Nc3cccc(Cl)c3)ncn2)n1 the Potency was 0.651 µM (active). In the case of COC(=O)COc1cccc2c(=O)n(CC(=O)NCc3ccccc3)ccc12, the “activity, negative = cytotoxicity” value is reported as -2.86%. In the case of Cn1c(=O)n(C)c2cc(S(=O)(=O)N3CCCc4ccccc43)ccc21, the “activity, negative = cytotoxicity” value is reported as -7.71%. For COc1ccc(CC(=O)Nc2ccccc2NC(=O)c2ccco2)cc1OC, the “activity, negative = cytotoxicity” value was 8.69%. With COc1cccc(CNc2nc(NCc3ccccc3OC)nc3ccsc23)c1 the Potency was 16.4 µM (active). For O=C(Nc1nnc(S(=O)(=O)N2CCCCCC2)s1)c1cccc(Br)c1, the Potency was 7.31 µM (active). In the case of COc1cc(NC(=O)c2[nH]cnc2C(N)=O)cc(C(=O)Nc2cccc(C(F)(F)F)c2)c1, the Potency is reported as 20.6 µM (active). With O=C(NC1=CC(=O)c2ccccc2C1=O)c1ccccc1 the Potency was 8.2 µM (active). For CN(C(=O)c1cccc(NC(=O)Cc2cccc([N+](=O)[O-])c2)c1)C1CCCCC1, the “activity, negative = cytotoxicity” value was -11.1%. In the case of Cc1ccc(S(=O)(=O)Nc2ccc3c(c2)C(=O)N([C@H](C)CO)C[C@@H](C)[C@@H](CN(C)C(=O)Nc2cccc4ccccc24)O3)cc1, the “activity, negative = cytotoxicity” value is reported as -28.8%. For Cc1ccc(C)c(S(=O)(=O)N2CCN(CC(=O)Nc3ccc([N+](=O)[O-])cc3)CC2)c1, the “activity, negative = cytotoxicity” value was -22.4%. For CCCc1cc(-c2n[nH]c(=S)n2CC)c2ccccc2n1, the “activity, negative = cytotoxicity” value was 3.2%. For CC1CCc2c(nc3ncnn3c2Nc2ccc(OC(F)(F)F)cc2)C1 (centres undefined), the “activity, negative = cytotoxicity” value was -6.61%. With CN(C)c1nc(=Nc2cccc(Cl)c2)ss1 the “activity, negative = cytotoxicity” value was -14.9%. In the case of COc1ccc2nc(N3CCN(C(=O)c4ccc([N+](=O)[O-])o4)CC3)sc2c1, the Potency is reported as 23.1 µM (active). In the case of Cc1cc(C)cc(N(CC(=O)N2CC=C(c3ccccc3)CC2)S(=O)(=O)c2c(C)noc2C)c1, the “activity, negative = cytotoxicity” value is reported as -22.1%. In the case of Cc1ccnc(NC(=O)C2CCN(S(=O)(=O)c3c(C)c(C)cc(C)c3C)CC2)c1, the Potency is reported as 11.6 µM (active). With COc1cc(CC(=O)Nc2nc(-c3ccc(F)c(F)c3)cs2)cc(OC)c1OC the Potency was 9.2 µM (active). For Cc1cccc(CS(=O)(=O)c2ncc(Cl)c(C(=O)Nc3ccc(F)cc3)n2)c1, the Potency was 10.3 µM (active). For Cc1cccc2sc(N(CCCN(C)C)C(=O)CCS(=O)(=O)c3ccccc3)nc12, the Potency was 18.4 µM (active). In the case of Fc1cc(F)c2nc(Nc3nc4c(F)cccc4s3)sc2c1, the “activity, negative = cytotoxicity” value is reported as -21.5%. For Cc1cccc(NC(=O)c2nc(S(=O)(=O)Cc3ccccc3)ncc2Cl)c1, the Potency was 4.61 µM (active). With COc1cc(NC(=O)c2ccccc2NS(=O)(=O)c2ccc(Cl)s2)cc(OC)c1 the Potency was 8.2 µM (active). With CC(=O)c1cccc(-c2cnc3c(NC=O)cc(-c4ccc(N(C)C)cc4)cn23)c1 the “activity, negative = cytotoxicity” value was -21.9%. For COc1ccc(-c2onc(C)c2-c2ccc3c(c2)OCCO3)c(O)c1, the “activity, negative = cytotoxicity” value was -22.4%. For Clc1ccc2c(c1)C1=C(C(c3ccncc3)O2)C(c2ccc(Br)cc2)n2ncnc2N1 (centres undefined), the “activity, negative = cytotoxicity” value was -17.4%. With O=C(Nc1ccc(Cl)cc1)Nc1nnc(/C=C/c2ccccc2)s1 the “activity, negative = cytotoxicity” value was -16.4%. In the case of Cc1ccc(CN2CC(N3CCC(Cc4ccccc4)CC3)CS2(=O)=O)cc1 (centres undefined), the “activity, negative = cytotoxicity” value is reported as -20.7%. For O=C(/C(=C/c1cccc(Cl)c1)c1nc2ccccc2[nH]1)c1ccccc1, the Potency was 6.51 µM (active). With CC[C@H]1CN2CCc3cc(OC)c(OC)cc3[C@@H]2C[C@@H]1C[C@H]1NCCc2cc(OC)c(OC)cc21 the Potency was 3.66 µM (active). In the case of CN(C)CCNC(=O)c1ccc(Cl)c2cc3ccccc3nc12, the Potency is reported as 2.59 µM (active). For COc1ccc(C)cc1S(=O)(=O)N1CCN(S(=O)(=O)c2cc(C(=O)O)ccc2C)CC1, the “activity, negative = cytotoxicity” value was 2.15%. For c1ccc2cc3c(NCCN4CCOCC4)ccnc3cc2c1, the Potency was 18.4 µM (active). In the case of CCOC(=O)C1=C(N)N(c2ccc(C)cc2)C2=C(C(=O)CCC2)C1c1cccs1 (centres undefined), the “activity, negative = cytotoxicity” value is reported as -23.3%. With FC(F)(F)c1ccccc1Cc1c(-c2ccccc2)nc2c3ccccc3ccn12 the “activity, negative = cytotoxicity” value was -27.2%. With COc1cccc2sc(N(CCCN(C)C)C(=O)CCS(=O)(=O)c3ccccc3)nc12 the Potency was 13 µM (active).
